# Measured values taken from PubChem BioAssay.
# Assay: DUSP6 inhibitors restoring Erk phosphorylation by chemical complementation, primary imaging in DUSP6-transfected HeLa (AID 609)
# Details: HeLa MKP-3 transfected, phospho-Erk imaging KS statistic; measured here: nuclear c-Myc green intensity z-score; at 10 µM; cells stimulated with TPA for 15 min
row,SMILES,z-score
1,CCN1CCc2c(C#N)c(N3CCCCC3)nc(N3CCOCC3)c2C1,-1.22
2,CC(NC(=O)Nc1nnc(C(F)(F)F)s1)(C(F)(F)F)C(F)(F)F,0.624
3,O=c1[nH]c2sc3c(c2c(=O)n1Cc1ccccc1)CCC3,0.335
4,CC1(C)Cc2c(C#N)c(OCC(=O)c3ccccc3)nc(-c3ccoc3)c2CO1,-1.5
5,O=c1[nH]c2cnccc2n1-c1ccccc1,-0.89
6,O=C(c1cc(N2CCCCC2)nc2ccccc12)N1CCOCC1,2.14
7,CC(C)(C)NC(=O)/C=N/O,-0.26
8,COc1cc(N2CCCC2)c(OC)cc1/C=c1/sc2nc3ccccc3n2c1=O,0.0669
9,COc1cccc(C(=O)OC2CCCN(C)C2)c1 (stereo not given),1.21
10,N#Cc1nc(-c2cccs2)oc1NCc1ccccc1Cl,1.03
11,Cc1cc(=O)oc(C)c1C(=O)n1nc(C)c2c1C[C@@H]1[C@H]2C1(C)C,0.72
12,Brc1ccc2c(c1)CNc1c(ncnc1N1CCOCC1)O2,1.47
13,CCOC(=O)NC1(C(F)(F)F)C(=O)NC(C)=C1C#N (stereo not given),-0.0162
14,COCc1n[nH]c(=S)n1-c1cccc2ccccc12,0.388
15,OC1(C2(O)CC(c3ccccc3)ON2)CCCCC1 (stereo not given),0.138
16,CC(C)Cc1nc(N2CCN(C(=O)Cc3ccccc3)CC2)c(C#N)c2c1COC(C)(C)C2,-0.0812
17,CCCCCNc1nc(N2CCCC2)c2c(c1C#N)CCN(C)C2,0.142
18,O=c1c(-c2ccc(Cl)cc2)[n+]([O-])c2ccccc2n1O,0.796
19,COc1ccccc1C1/C(=C(/O)c2ccc(OC(C)C)cc2)C(=O)C(=O)N1c1cc(C)on1 (stereo not given),-0.452
20,Cc1ccc(CNc2oc(COc3ccccc3Cl)nc2C#N)cc1,-0.319

row,SMILES,z-score
1,COc1ccc(/C(O)=C2\C(=O)C(=O)N(CCN(C)C)C2c2cccc(OC)c2OC)cc1Cl (stereo not given),-0.411
2,CCC(=O)Nc1nc2ccccc2n1CCN(C)C,0.524
3,CCCC(C)n1[nH]c(=O)cc1N (stereo not given),-1.78
4,CCN(CC)CCOC(=O)c1c(C)n(C)c2ccc(OC)cc12,-1.04
5,CN(C)CCCn1c(NC(=O)C2CCCCC2)nc2ccccc21,-0.199
6,COc1ccccc1NC(=O)CSc1nnc(-c2ccc(NC(C)=O)cc2)n1C,-0.306
7,O=C(Nc1ccc(N2CCN(C(=O)c3ccccc3)CC2)c(Cl)c1)c1ccc(Br)o1,0.543
8,Cc1nc2c(o1)CCc1ccccc1C2N1CCN(C)CC1 (stereo not given),-1.51
9,CN(CCNC(=O)c1ccc(/C=N/O)nc1)Cc1ccccc1,-0.398
10,O=C1C=C(N2CCN(C3=CC(=O)CCC3)CC2)CCC1,2.6
11,Nc1nc2n(n1)C(c1cccs1)CC(c1ccc(F)cc1)N2 (stereo not given),0.295
12,CC(=O)/C=C(\C)NCCNc1c(F)c(F)c(CO)c(F)c1F,-0.56
13,CC1(C)Cc2nc3sc4c(N(CCO)CCO)ncnc4c3cc2CO1,0.534
14,COC(=O)c1ccc(CN(C(C)=O)c2ccccc2)o1,-0.22
15,O=C(c1ccc(=O)oc1)N1CCN(C(c2ccccc2)c2ccccc2)CC1,0.461
16,Cc1ccc(-n2c(SCC(=O)NCc3ccco3)nc3nc4c(cc3c2=O)COC(C)(C)C4)cc1,-1.97
17,Cc1cc(=O)[nH]c(COc2ccccc2)n1,0.603
18,N#Cc1nc(COc2ccccc2F)oc1NCCCn1ccnc1,1.53
19,COC(=O)c1ccc(C2/C(=C(\O)c3ccc4c(c3)OCCO4)C(=O)C(=O)N2CCCN(C)C)cc1 (stereo not given),-0.278
20,COc1ccc(C(=O)c2oc3nc(C)cc(C)c3c2N)cc1,-1.17
